Assay outcomes: PubChem BioAssay, National Center for Advancing Translational Sciences (NCATS)
Shown are actives, neighbours in structure and some others; about 2.9% of the full set was active somewhere.
DRD3 agonist = D3 dopamine receptor (human) agonism. D3R DiscoveRx beta-arrestin cells, luminescence, 90 min. max activation, %. hit rate 0.58% among 410,000; in the data active = max activation above about 30%; also: 0% is about no effect
Target sequence (P35462 whole entry, looked up): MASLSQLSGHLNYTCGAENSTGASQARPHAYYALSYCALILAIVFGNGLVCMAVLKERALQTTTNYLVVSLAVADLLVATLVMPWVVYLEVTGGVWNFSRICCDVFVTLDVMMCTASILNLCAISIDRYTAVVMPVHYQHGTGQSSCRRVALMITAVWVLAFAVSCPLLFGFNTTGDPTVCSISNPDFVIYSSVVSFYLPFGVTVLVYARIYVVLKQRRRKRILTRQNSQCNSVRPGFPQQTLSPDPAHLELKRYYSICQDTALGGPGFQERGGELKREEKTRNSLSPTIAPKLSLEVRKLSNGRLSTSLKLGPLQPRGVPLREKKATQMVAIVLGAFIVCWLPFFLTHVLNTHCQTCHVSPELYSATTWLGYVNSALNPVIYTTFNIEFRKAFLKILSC
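Agonist-mode cell screen: cells plated at 1500/well and incubated overnight at 37 °C, then exposed to library compounds for 90 min at 37 °C. Detection reagent was added for 30–60 min at room temperature, and luminescence was read.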
a7 integrin act = integrin-mediated muscular dystrophy alleviation activation. alpha7betagal myoblasts, beta-gal FDG fluorescence, 48 h. Potency, µM (top dose mostly 38.3 µM), inactives show top-dose activation, usual class: activators. hit rate 0.064% among 350,000. AID 624291; active = well fitted activation curve with a large enough effect; inconclusive = small, poorly fitted or top-dose-only effect; inactive = no such curve, though single readings can be large or run the other way;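 also: potency is read from the fitted curve at half-maximal effect; 100% = response of the positive control SU9516; nearly all actives have a fitted effect of over 60% in size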
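Alpha7betagal+/- myoblasts (passage 13) were plated 16-24 hr, then exposed to compounds (1:260 dilution of DMSO stock) for 48 hours at 37C. After MPER lysis, β-galactosidase reporter activity was read as FDG fluorescence (ex 480/em 540) after 30 minutes.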
D3 antag = D3 dopamine receptor (human) antagonism; P35462; D3R cells, DiscoveRx beta-arrestin luminescence, antagonist mode; active compounds read low; max response, negative = inhibition, %; hit rate 2.5% among 360,000; AID 652054; in the data active = max response below about -50%; inconclusive = no clear call, values can overlap the other calls; also: % is scaled to controls: 0 for no effect and ±100 for the full control effect
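Cells expressing the human receptor were seeded at 1500 cells/well, incubated overnight at 37 degrees C in 5% CO2, then exposed to library compounds with dopamine controls for 90 minutes at 37 degrees C before luminescent detection.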
The depositor's hits bear a star; ? = inconclusive; . = no result given.

SMILES	DRD3 agonist	a7 integrin act	D3 antag
CCCCN(C)C(=O)C1CCN(Cc2ccc(OCc3ccccc3)cc2)CC1	-14	-47%	-68*
CCCCNC(=O)c1onc(CSc2ccncc2)c1C(=O)NCCCC	59*	1%	-3
CCc1ccc(CNCc2ccc(OCC(O)CN(C)Cc3ccccc3)cc2)nc1 (stereo unspecified)	-13	-50%	-54*
C/C(=C\C(=O)c1ccccc1)Nc1ccc(Br)c(Cl)c1	1	11µM*	-14
O=C(CN1C(=O)NC2(CCc3ccccc32)C1=O)c1ccc(F)cc1 (stereo unspecified)	-10	26%	0
Cc1nc(NC(=O)C(C)(C)C)sc1-c1nc(N)sc1-n1cc(-c2ccccc2)nn1	10	.	10
O=C(Nc1ccccc1)c1nc[nH]c1C(=O)NCCNC(=O)c1[nH]cnc1C(=O)Nc1ccccc1	69*	0%	134
CCCNC(=O)CN1C(=O)COc2ccc(S(=O)(=O)N3CCCCCC3)cc21	1	0%	22
O=C1C(Cc2ccccc2)Nc2ncnc(N3CCCCC3)c2N1Cc1ccc(Cl)cc1 (stereo unspecified)	-45	10%	-65*
COc1cc(F)cc(-c2ccc3c(c2)c(-c2cccs2)c(-c2cc(OC)cc(OC)c2)n3C)c1	-10	8%	4
Cc1cccc(NC(=S)NC(=O)CCc2ccccc2)c1C	-2	27%	-14
COc1ccc(CCNC(=O)c2cc(C)nc3c2c(C)nn3-c2ccc(C)cc2)cc1OC	8	.	.
O=C(C[n+]1ccccc1)Nc1cc(C(F)(F)F)ccc1Cl	-24	-2%	-58*
O=C(CSc1nc2ncccc2[nH]1)NC1CCCC1	11	-3%	20
O=C(c1ccco1)N1CCN(CCOc2ccc(F)cc2)CC1	20	-15%	-11
CC1(C(=O)NS(=O)(=O)c2ccc(F)cc2F)CCN1C(=O)c1ccccc1CCc1ccccc1 (stereo unspecified)	-5	.	3
c1n[nH]c(SCCCCSc2ncn[nH]2)n1	-4	-9%	23
CCCCC(Sc1nc(N)c(NC(=O)c2ccc(OCC)cc2)c(=O)[nH]1)C(=O)O (stereo unspecified)	-1	11%	4
CCN(CC)CCNC(=O)CCCCn1c(=S)[nH]c2c([nH]c3ccc(OC)cc32)c1=O	-75	4%	-56*
CCCOc1ccc(C(=O)OCC(=O)c2c(N)n(C)c(=O)n(C)c2=O)cc1OCC	1	11%	2
Oc1ccc(C[C@H]2CN([C@@H](Cc3ccccc3)CN3CCC[C@@H]3CN3C(=S)NC[C@@H]3Cc3ccccc3)C(=S)N2CC2CCCCC2)cc1	5	.	13
Cc1cccc(OC(C)C(=O)NC2CCS(=O)(=O)C2)c1C (stereo unspecified)	-13	-24%	2
C[C@@H]1CN([C@@H](C)CO)S(=O)(=O)c2ccc(Br)cc2O[C@@H]1CN(C)C(=O)c1ccc(F)cc1	-2	-2%	?
Brc1cccc(OCCCCN2CCCCC2)c1	-29	?	-92*
CCOC(=O)C1=C(C)NC2=C(C(=O)c3ccccc32)C1c1cccc2ccccc12 (stereo unspecified)	-6	-19%	-26
SMILES	DRD3 agonist	a7 integrin act	D3 antag
Cc1cc(C)nc(SCC(=O)NCC2COc3ccccc3O2)n1 (stereo unspecified)	5	-5%	-14
CC1CC1C(=O)OCC(=O)NC(=O)c1ccc(C(C)(C)C)cc1 (stereo unspecified)	39*	25%	19
Cc1cc(C)c(C)c(OCCNCc2ccccc2)c1	-12	-35%	-77*
COc1cc(OC)c(NS(=O)(=O)c2cc(-c3cnc(C)o3)ccc2OC)cc1Cl	0	.	.
CNc1cc([N+](=O)[O-])ccc1N/C=C/C(=O)c1ccc2c(c1)OCO2	-23	-6%	-50*
COc1ccc(OCCN2CCC(C(=O)NC(c3ccc(F)cc3)c3ncccc3C)CC2)cc1 (stereo unspecified)	-14	.	-85*
CC1CCN(CCCCOc2ccc(Cl)cc2)CC1	-13	-33%	-24
COc1ccc(-c2ccc(N(C)C)cc2)cc1[C@H]1[C@@H]2C=CCC[C@@]2(C)C(=O)N1Cc1ccccc1	-10	-15%	-8
Cc1ccc(C)c(OCc2nnc(NC(=O)c3ccc4c(c3)OCO4)s2)c1	2	24%	12
O=c1cc(CN2CCN(Cc3ccccc3)CC2)c2cc3c(cc2o1)CCC3	-39	-15%	-62*
